The structures appear in SMILES notation. The campaign covered roughly 2,300 compounds. About 1,200 (52%) were called active. Not shown: some 34% with an inconclusive outcome. So high a share suggests a set chosen from earlier hits. The list shows a part of the results. A number with no mark means an inactive call. The call rests on the fitted dose curve; in most records, active means well fitted inhibition curve with a large enough effect; inconclusive means small, poorly fitted or top-dose-only effect, or effect the other way; inactive means no such curve, though single readings can be large or run the other way.
On the % scale 0 is the no-effect control and ±100 the full control effect; potency means the concentration at half of the fitted maximal effect.

A short description of the assay: Confirmation screen for delayed death inhibitors of the malarial parasite plastid, 48 hour incubation. Further: nearly all actives have a fitted effect of over 65% in size. As to conditions: P. falciparum-infected erythrocytes, luciferase growth; series mostly up to 28.7 µM; activity change, negative = inhibition: at the top concentration. A digest of the protocol:
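Erythrocytes infected with luciferase-expressing P. falciparum (2% hematocrit, 0.1% parasitemia) incubated with compounds 48 hours at 37 C, 5% CO2, in RPMI/Albumax. Growth inhibition scored as reduced luminescence after detection reagent.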
For the molecule `CC(=O)/C=C/c1ccccc1Oc1c(F)c(F)nc(F)c1F`, the Potency is 10 µM (active).
In the case of `O=C(C[C@@H]1C/C=C\CC[C@@H](Cc2ccc(F)cc2)C(=O)OC[C@@H]2CCCN2C1=O)NCCO`, the Potency was 12.6 µM (active).
For `CC(C)N1CCC(N2CCN(Cc3ccc(-c4ccc(Cl)cc4)o3)CC2CCO)CC1` (stereo not drawn), the Potency was 6.31 µM (active).
Same read-out and setting: the value for `Cc1oc(-c2ccccc2Cl)nc1Cn1cccc1C1=NC(c2ccccc2)CO1` (stereo not drawn) was 12.6 µM (active); that for `NC(=O)COc1ccc(NC(=O)CC23CC4CC(CC(C4)C2)C3)cc1` was 11.2 µM (active).
In the case of `O=[N+]([O-])c1ccc(C[n+]2cccc3c4ccccc4ccc32)cc1`, the Potency is 0.398 µM (active).
Take `CC[C@@H](C)C(NC(=O)OC(C)(C)C)c1cn([C@@H](CCCCNC(=O)OC(C)(C)C)C(=O)N2CCN(C(=O)OC(C)(C)C)CC2)nn1` (stereo partly drawn): the Potency was 2 µM (active).
On to `CCCC(=O)Nc1nnc(CC(=O)N2CCCC2)s1`, for which the “activity change, negative = inhibition” value was 4.66%.
With `CC(C)(C)OC(=O)NCCCCCNC(=O)c1[nH]cnc1C(=O)Nc1nccs1`, the Potency is 10 µM (active).
As for `CCc1ccc(Nc2n[n+](-c3ccccc3)c(-c3cccc(Cl)c3Cl)s2)cc1`, the Potency was 3.16 µM (active).
Same read-out and setting: the value for `COc1ccc(-c2nc(N3CCN(C)CC3)sc2-c2ccc(OC)cc2)cc1` was 15.8 µM (active).
As to `COc1ccc2cc3cc(C(=O)Nc4ccc5c(c4)OCO5)oc3nc2c1`, the Potency was 5.01 µM (active).
Turning to `CCOC(=O)c1c(S(=O)(=O)NCC(=O)N2CCN(c3ccccc3OC)CC2)c(C)n(C)c1C`, the Potency is 12.6 µM (active).
Consider `CCN(CC)S(=O)(=O)c1ccc(N2CCOCC2)c(NC(=O)C2CSC3(C)CCC(=O)N23)c1` (stereo not drawn), for which the Potency is 14.1 µM (active).
For the molecule `COc1ccc(CNC(=O)c2cc(S(=O)(=O)N3CCOCC3)cn2C)cc1`, the “activity change, negative = inhibition” value was -18.3%.
For `CCOC(=O)CSc1nnc(CNc2nc(-c3ccccc3)cs2)n1C`, the Potency was 8.91 µM (active).
Same read-out and setting: the value for `COc1cccc(NC(=O)c2oc3ccccc3c2NC(=O)C2CC2)c1` was 15.8 µM (active).
For `O=c1[nH]c(=O)n(Cc2ccco2)c2c1C(C(F)(F)F)(C(F)(F)F)N=C(CCc1ccccc1)N2`, the Potency is 11.2 µM (active).
As for `CCn1c2ccccc2c2cc(/C=N/n3cn[nH]c3=S)ccc21`, the Potency was 12.6 µM (active).
On the same count and under the same terms, to `O=C(CSc1nc2cc([N+](=O)[O-])ccc2n1-c1ccccc1)NCc1ccc2c(c1)OCO2` belongs 11.2 µM (active); to `CC[n+]1ccccc1/C=C/c1ccc(N(C)C)cc1`, 2.24 µM (active).
On to `CN(C)c1ccc(CNc2ncnc3sccc23)cc1`, for which the “activity change, negative = inhibition” value was -16%.
On to `CCN(C(=O)c1cc2c(=O)n3ccccc3nc2n1CCCOC)C1CCCCC1`, for which the Potency was 12.6 µM (active).
`COc1cccc(CN(C)CC2CCCN(CCc3ccc(Cl)cc3)C2)c1OC` (stereo not drawn): the Potency was 10 µM (active).
`COc1ccc(Nc2nnc(-c3ccc(C)cc3)c3ccccc23)cc1C(=O)N1CCCCC1`: the Potency is 2.51 µM (active).
On to `CCOc1ccc(N(C)C(=O)CCc2nnc3ccc(N4CCCCC4)nn23)cc1`, for which the Potency is 11.2 µM (active).
As to `CC1CCN(C(=O)Cn2c(=O)oc3cc(S(=O)(=O)N4CCCCC4)ccc32)CC1`, the Potency is 15.8 µM (active).
In the case of `COCCN(C(=O)c1ccccc1F)c1nnc(-c2ccc(OC)cc2)s1`, the Potency is 10 µM (active).
As for `O=S(=O)(c1ccc(Cl)c(Cl)c1)c1snnc1-c1ccccc1`, the Potency was 12.6 µM (active).
For `CCN(CC)S(=O)(=O)c1cccc(NC(=O)c2cc(-c3cccs3)nn2-c2ccccc2)c1`, the Potency was 11.2 µM (active).
For the molecule `CCOC(=O)c1c(-c2ccc(C)cc2C)csc1NC(=O)CSc1nnnn1C`, the Potency was 4.47 µM (active).
For the molecule `O=C(CCCO)NNc1c2ccccc2nc2ccccc12`, the Potency is 11.2 µM (active).
Turning to `O=C(NNc1nc(-c2ccccc2)cs1)c1ccco1`, the Potency was 2.24 µM (active).
Consider `CC(=O)Nc1ccc(OCc2cccc3ccccc23)cc1`, for which the Potency is 12.6 µM (active).
`Oc1ccc(-c2n[nH]c(=S)n2-c2ccc3c(c2)OCCO3)c(O)c1`: the Potency is 0.708 µM (active).
For `CCC/C(C#CCCN1C(=O)c2ccccc2C1=O)=C1/c2ccccc2C(=O)N1c1ccccc1`, the Potency was 7.94 µM (active).
With `CC(C)NS(=O)(=O)c1ccc(NC(=S)NC(=O)c2ccc(-c3ccccc3)cc2)cc1`, the Potency is 5.01 µM (active).
On the same count and under the same terms, to `C[C@@H](CN1C2=NC[C@H](Cc3ccc(O)cc3)N2C[C@H]1Cc1ccc(O)cc1)NC(=O)CCC1CCCCC1` belongs 8.91 µM (active).
Consider `Cc1cc(C(=O)NC2CCCc3c2cnn3-c2cccc(C)c2C)no1` (stereo not drawn), for which the “activity change, negative = inhibition” value is -9.26%.
The same measure, in the same setting: the value for `Cc1ccccc1-c1cc(C(=O)n2cccn2)c2cc(Cl)ccc2n1` was -11%; that for `CCOc1ccccc1CN1C(=O)NC(C)(c2ccccc2)C1=O` (stereo not drawn) was -30.8%.
In the case of `O=C(Nc1ccccc1SCC1CSc2nc3ccccc3c(=O)n21)c1ccccc1Cl` (stereo not drawn), the Potency is 11.2 µM (active).
Turning to `NC1=NC[C@@H](Cc2ccc(O)cc2)N1CCc1cccc(F)c1`, the Potency is 10 µM (active).
As to `COc1ccccc1-c1coc2cc(OC(=O)N3CCOCC3)ccc2c1=O`, the “activity change, negative = inhibition” value was 7.66%.
Take `N#C/C(=C\c1ccccn1)c1ccccn1`: the Potency was 11.2 µM (active).
In the case of `Cc1cc(C)n(CC(O)COc2ccccc2)n1` (stereo not drawn), the Potency was 2 µM (active).
With `CN1CCN(C(=O)CCN2C(=O)/C(=C\c3ccc(Cl)cc3)SC2=S)CC1`, the “activity change, negative = inhibition” value was -20.3%.
For the molecule `O=C(c1[nH]ncc1-c1cccc(Br)c1)C1CO1` (stereo not drawn), the Potency was 12.6 µM (active).
Regarding `CCN1CCC(Nc2ccnc3cc(Cl)ccc23)CC1`, the Potency was 0.126 µM (active).
With `Cc1ccc(C)c(-c2cc(C(=O)NNC(=S)NCC(C)C)c3ccccc3n2)c1`, the Potency is 14.1 µM (active).
As to `O=c1[nH]c(C2CCN(S(=O)(=O)c3cccc([N+](=O)[O-])c3)CC2)nc2c1nnn2Cc1ccccc1`, the Potency is 10 µM (active).
On to `O=C(C=C=Nc1ccccc1)C(=O)N=C=Cc1ccccc1`, for which the Potency was 14.1 µM (active).
On to `Cc1ccc(C(=O)Nc2ccccc2SCC2CSc3nc4ccccc4c(=O)n32)cc1` (stereo not drawn), for which the Potency was 11.2 µM (active).
Consider `Cc1[nH]c(=O)c(C(=O)/C=C/c2ccccc2)c2c1CCCC2`, for which the Potency is 6.31 µM (active).
With `Cc1ccc(C)c(/C=C/C(=O)c2ccccc(=O)c2O)c1`, the Potency was 14.1 µM (active).
For the molecule `COc1ccc(/C=C/C(=O)c2ccccc2)cc1Cn1nnc2ccccc21`, the Potency is 10 µM (active).
Take `O=C(Cn1c(=O)c(=O)n(Cc2ccccc2)c2ccc(Cl)cc21)Nc1cccc(F)c1`: the Potency was 15.8 µM (active).
`O=C(Nc1cccc(Br)c1)c1ccc2snnc2c1`: the “activity change, negative = inhibition” value was 1.09%.
As for `O=C(NCCN1CCN(c2ccc([N+](=O)[O-])cc2)CC1)NCc1ccccc1`, the Potency is 12.6 µM (active).
Turning to `CNC(=S)N(CCc1c(C)[nH]c2ccc(Cl)cc12)Cc1cccnc1`, the Potency was 14.1 µM (active).
Consider `CCC1OC(=O)C[C@@H](O)[C@H](C)[C@@H](OC2OC(C)CC(N(C)C)C2O)[C@@H](CC=O)C[C@@H](C)C(=O)/C=C/[C@]2(C)OC2C1C` (stereo partly drawn), for which the Potency is 11.2 µM (active).
Regarding `COC1C(OC(=O)/C=C/C=C/C=C/C=C/C(=O)O)CCC2(CO2)C1C1(C)OC1CC=C(C)C` (stereo not drawn), the Potency was 0.0562 µM (active).
On to `CC(C)C(=O)NCCSc1c[nH]c2ccccc12`, for which the “activity change, negative = inhibition” value is -11.4%.
In the case of `Cc1ccc(C)c(N(CC(=O)Nc2cc(Cl)ccc2Oc2ccccc2)S(C)(=O)=O)c1`, the Potency is 11.2 µM (active).
For the molecule `Cc1ccc(S(=O)(=O)N(Cc2ccccc2)C(C)C)cc1`, the “activity change, negative = inhibition” value is -11.4%.
Turning to `COc1ccc(Cc2nc3ccc(C(=O)NCCc4ccccn4)cc3o2)cc1OC`, the Potency was 14.1 µM (active).
For the molecule `O=C(CCN1C(=O)/C(=C/c2ccccc2)SC1=S)NCCc1ccc(O)cc1`, the “activity change, negative = inhibition” value was -6.1%.
For the molecule `COc1ccc(CN2CCN(Cc3cc4ccccc4o3)CC2CCO)cc1C` (stereo not drawn), the Potency is 14.1 µM (active).
As to `Cc1ccc2cc(C)c(SCC(=O)NCc3ccco3)nc2c1`, the “activity change, negative = inhibition” value was -22.8%.
In the case of `CCCCN(CCCC)CCC(O)c1cc2c(Cl)cc(Cl)cc2c2cc(C(F)(F)F)ccc12` (stereo not drawn), the Potency was 0.0316 µM (active).
Consider `COc1ccccc1NC(=O)c1ccc2nc(-c3ccccc3)c(-c3ccccc3)nc2c1`, for which the “activity change, negative = inhibition” value was 1.49%.
With `CC1(C)CC(=O)C=C(NC2=CC3OC(c4ccccc4)OCC3OC2=O)C1` (stereo not drawn), the “activity change, negative = inhibition” value is 6.44%.
`Cc1ccc2c(c1)c1c3n2CCN(C(=O)CCl)C3CCC1` (stereo not drawn): the Potency is 12.6 µM (active).
With `CCN(CC)CCNC(=O)C1c2cc(OC)c(OC)cc2C(=O)N2CCc3ccccc3C12` (stereo not drawn), the Potency was 7.08 µM (active).
Consider `Cc1nc([N+](=O)[O-])c(Br)n1CC(=O)c1ccc(F)cc1`, for which the Potency was 12.6 µM (active).
Take `CCOc1ccccc1Nc1nnc(SC(C)C(=O)Nc2nc(-c3ccccc3)cs2)s1` (stereo not drawn): the Potency was 14.1 µM (active).
For the molecule `CCN(CC)C(=O)C1CCCN(C(=O)c2cc(COc3ccc4ncccc4c3)on2)C1` (stereo not drawn), the Potency was 11.2 µM (active).
For `Cc1nn(C(C)C(=O)NCCCc2ccccc2)c(=O)c2nn(-c3ccccc3)c(C)c12` (stereo not drawn), the Potency was 12.6 µM (active).
Still for that read-out and setting: to `CCCCCn1c(=O)c2ccccc2n2c(CCl)nnc12` belongs 10 µM (active); to `Cc1cccc(CN2C(=O)c3ccccc3S(=O)(=O)c3ccc(C(=O)NCCCN4CCCC4)cc32)c1`, 3.98 µM (active); to `CN(C)c1ccc2nc3ccc(=[N+](C)C)cc-3sc2c1`, 0.0794 µM (active).
As for `O=C(NCc1ccccc1)c1c[nH]c2ccccc2c1=O`, the Potency was 14.1 µM (active).
In the case of `CN(Cc1c(C(=O)N/N=C/c2cccc(O)c2)nnn1-c1nonc1N)c1ccccc1`, the “activity change, negative = inhibition” value is 1.84%.
For `COc1cccc(NC(=O)c2ccc(CN3CCN(c4ccccc4)CC3)cc2)c1`, the Potency was 15.8 µM (active).
Take `CCc1ccc(NC2=CC(=O)C(=O)c3ccccc32)cc1`: the Potency was 0.501 µM (active).
With `O=C1c2ccccc2C(=Nc2ccccc2)C1c1cccc(Br)c1` (stereo not drawn), the Potency was 3.98 µM (active).
`C=CCNC(=O)CSc1nc2sc3c(c2c(=O)n1CCCOC)CCC3`: the Potency is 12.6 µM (active).
As to `O=C(COC(=O)c1ccc(F)c(S(=O)(=O)N2CCOCC2)c1)Nc1ccc2[nH]c(=O)[nH]c2c1`, the “activity change, negative = inhibition” value was -10.8%.

For the origin of these results see PubChem BioAssay AID504850 (National Center for Advancing Translational Sciences (NCATS), 2011).
